# Measurements reported in PubChem BioAssay AID743287 (Broad Institute, 2014).
# About 2,300 (0.62%) of roughly 370,000 compounds were called active.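 The calls were made as follows: active = lowest replicate activation of at least 40%, so every replicate reaches that level; inactive = the rest.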 The list comes from a sample in which actives are over-represented; it also holds similar structures and randomly drawn compounds.
# Experiment: GLuc luminescence reporter in INS-1E cells, primary screen for activators of glucose-dependent secretion of insulin (AID 743287);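 also: 0% = median of neutral control wells and 100% = median of IBMX positive control wells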
# Settings: INS-1E GLuc reporter insulin secretion, 2-3 h, at 16.6 µM, stronger effect = higher value
row,SMILES,activation
1,COc1cccc(-c2cnc3c(NC(C)=O)cc(-c4cccc(NC(C)=O)c4)cn23)c1,-1.53% (inactive)
2,COc1ccc(S(=O)(=O)N2CCOCC2)cc1NC(=O)CSc1ncnc2ccccc12,14.3% (inactive)
3,O=S(=O)(NCC[C@H]1CC[C@@H](NS(=O)(=O)c2cccc(Cl)c2)[C@@H](CO)O1)c1cccc(F)c1,-5.04% (inactive)
4,C[C@H](CO)N1C[C@H](C)[C@H](CN(C)S(=O)(=O)c2ccccc2)Oc2ccc(NC(=O)Cn3cnnn3)cc2C1=O,12.8% (inactive)
5,CC(C)(C(=O)N1CCC1(C)C(=O)NS(=O)(=O)c1ccc(Br)cc1)c1ccccc1 (stereo unspecified),41.5% (active)
6,Cc1nc(-c2ccc([N+](=O)[O-])cc2)c(-c2ccccc2)o1,97.9% (active)
7,O=C1CNC[C@H]2[C@@H](c3ccc(C4=CCCC4)cc3)[C@@H](CO)N12,2.03% (inactive)
8,CN1CCCc2nc(-c3ccccc3)ccc21,15.2% (inactive)
9,C[C@H]1CN([C@@H](C)CO)C(=O)c2cc(NC(=O)Cc3cn(C)c4ccccc34)ccc2O[C@@H]1CN(C)Cc1ccc(Cl)c(Cl)c1,7.56% (inactive)
10,COc1cccc(C(=O)OCc2cc(=O)oc3c(C)c(C)ccc23)c1OC,8.16% (inactive)
11,O=C(NNC(=O)c1cccc(S(=O)(=O)Nc2ccc(Cl)cc2)c1)c1ccc(=O)[nH]c1,0.241% (inactive)
12,O=C(CN(CC1CCCO1)C(=O)CNS(=O)(=O)c1ccc(F)cc1)NCc1ccco1 (stereo unspecified),16.2% (inactive)
13,O=C(c1ccccc1F)N1CC(=O)N2[C@H](CO)[C@H](c3ccc(-c4cccnc4)cc3)[C@H]2C1,27.6% (inactive)
14,O=C(Nc1ccc(F)cc1)N1CC(=O)N2[C@H](CO)[C@H](c3ccc(C#Cc4ccccc4)cc3)[C@H]2C1,-21.6% (inactive)
15,Cc1cc(N/C=C\C(=O)c2ccc(Cl)c(Cl)c2)no1,76.1% (active)
16,CO[C@H]1CN(C)C(=O)c2ccc(NC(=O)C3CCCC3)cc2OC[C@@H](C)NC[C@@H]1C,-7.48% (inactive)
17,COc1ccc(C(=O)N(C)Cc2ccc(OC)c(OC)c2OC)cc1S(=O)(=O)N1CCOCC1,-3.04% (inactive)
18,CC(C)NC(=O)N1CCCCN2[C@H](CO)[C@@H](c3ccc(Br)cc3)[C@H]2C1,1.31% (inactive)
19,CC(C)CC#Cc1ccc([C@H]2[C@H]3CN(C(=O)c4cnccn4)CC(=O)N3[C@H]2CO)cc1,54.1% (active)
20,CCOC(=O)c1cc(C(=O)Nc2ccc(S(=O)(=O)Nc3ccc(OC)cc3)cc2)nn1C,17% (inactive)
21,COc1cccc2cc(-c3cc(=O)oc4cc(C)c(O)cc34)oc12,78.5% (active)
22,COc1ccc(Cl)cc1NC(=O)CN(C)CC(=O)Nc1ccc2c(c1)OCO2,-15.8% (inactive)

row,SMILES,activation
1,CNC(=O)C[C@H]1CC[C@@H]2[C@H](COc3ccc(NC(=O)C(C)C)cc3C(=O)N2C)O1,4.65% (inactive)
2,Cc1ccc(S(=O)(=O)N(C)C[C@@H]2Oc3c(NC(=O)C4CCCCC4)cccc3C(=O)N([C@H](C)CO)C[C@H]2C)cc1,-9.86% (inactive)
3,COc1ccc(/C=C/C2=CC(C)(C)NC(=S)N2)c(OC)c1,-2.56% (inactive)
4,O=C(C[C@H]1CC[C@H]2[C@@H](COC[C@@H](O)CN2S(=O)(=O)c2ccc(Cl)cc2)O1)NCCN1CCCCC1,17.3% (inactive)
5,COc1ccc2c3c(n(C)c2c1)[C@@H](CO)N(Cc1ccccc1OC)CC31CN(CC2CCOCC2)C1,10% (inactive)
6,C[C@@H]1CCCCO[C@@H](CN(C)Cc2ccc(C(=O)Nc3ccccc3N)cc2)[C@H](C)CN([C@H](C)CO)C(=O)c2cc(N(C)C)ccc2O1,4.89% (inactive)
7,COc1ccc2c3c([nH]c2c1)[C@@H](CO)N(C(=O)NC(C)C)CC31CN(C(=O)C2CCCC2)C1,3.69% (inactive)
8,CCOC(=O)C1(Cc2cccc(OC)c2)CCN(C(C)COC)CC1 (stereo unspecified),5.01% (inactive)
9,COc1ccccc1CCn1cnc(-c2ccccc2)c1C(C)C,40.3% (inactive)
10,CO[C@H]1CN(C)C(=O)c2cc(NC(C)=O)ccc2OC[C@H](C)N(C(=O)CN(C)C)C[C@@H]1C,13.5% (inactive)
11,CCn1c(SCC(=O)Nc2cccc(F)c2)nnc1-c1cc2cc(Br)ccc2o1,85.4% (active)
12,CCOC(=O)c1c(NC(=O)C2CCN(S(=O)(=O)c3ccc(Cl)cc3)CC2)sc2c1CCCC2,-4.47% (inactive)
13,COCC(=O)N(C)C[C@H]1Oc2cc(C#CC3CCCC3)ccc2S(=O)(=O)N([C@H](C)CO)C[C@@H]1C,-6.72% (inactive)
14,CCOc1ccc(C(C)NC(=O)CN2C(=O)NC3(CCCCC3)C2=O)cc1OCC (stereo unspecified),5.62% (inactive)
15,CCS(=O)(=O)Nc1ccc2c(c1)C(=O)N(C)[C@H]1CC[C@@H](CC(=O)N3CCCCC3)O[C@H]1CO2,-5.88% (inactive)
16,COc1cccc(CNC(=O)[C@@H]2[C@@H](CO)[C@@H]3Cn4c(ccc(-c5cccnc5)c4=O)[C@@H]3N2C)c1,-0.31% (inactive)
17,COc1ccc(CN2CC[C@H]3C=CC[C@@H](C(=O)N4CCOCC4)[C@H]3C2=O)cc1OC,9.86% (inactive)
18,CCCC(=O)Nc1ccc2c(c1)C(=O)N(C)[C@@H]1CC[C@H](CC(=O)NCCOC)O[C@H]1CO2,-1.04% (inactive)
19,COC(=O)C1=C(C)N(Cc2cccc(C(F)(F)F)c2)C(=NCc2ccccc2)NC1c1ccccc1C(F)(F)F (stereo unspecified),198% (active)
20,CN(C)C(=O)N1CCN(C(=O)[C@@H](Cc2ccccc2)NC(=O)[C@H]2O[C@@H](n3ccc(N)nc3=O)[C@H](O)[C@@H]2O)CC1,13.5% (inactive)
21,CNC[C@@H]1Oc2ccc(N(C)C)cc2CC(=O)N(C)C[C@@H]1C,2% (inactive)
22,CC(C)C#Cc1ccc2c(c1)O[C@@H](CN(C)C(=O)C1CCC1)[C@@H](C)CN([C@@H](C)CO)S2(=O)=O,-2.35% (inactive)

row,SMILES,activation
1,O=C(COC(=O)c1ncc(Cl)c(Cl)c1Cl)NNC(=O)c1ccccc1,-6.14% (inactive)
2,COc1ccc(-c2ccccc2C2Cc3nnccc3CN2C(=O)Nc2ccccc2)cc1 (stereo unspecified),60.4% (active)
3,CC(C)CC#Cc1ccc([C@@H]2[C@@H](CO)N3C(=O)CN(C(=O)c4cnccn4)C[C@@H]23)cc1,25.5% (inactive)
4,Cc1cc(NC(=O)COc2ccccc2C#N)no1,10.8% (inactive)
5,COc1ccc(CN2CCOC2=O)cc1OC,59.2% (active)
6,COc1ccc(CCNC(=O)CS(=O)(=O)Cc2nc(-c3ccc(C)cc3)oc2C)cc1OC,-11.8% (inactive)
7,CCC(=O)N1CCC2(CC1)CN(Cc1cc(F)ccc1F)[C@@H](CO)c1c2c2ccc(OC)cc2n1C,-0.065% (inactive)
8,C[C@@H]1CN([C@@H](C)CO)C(=O)CCCn2cc(nn2)CO[C@@H]1CN(C)S(=O)(=O)c1ccccc1C#N,4.61% (inactive)
9,COc1ccc(C#Cc2cnc3c(c2)C(=O)N([C@H](C)CO)C[C@@H](C)[C@H](CN(C)C(=O)Nc2cccc(OC)c2)O3)cc1,6.97% (inactive)
10,O=C(O)CCCN1C(=O)C2C3c4ccccc4C(c4ccccc43)[C@@H]2C1=O (stereo partly specified),45.1% (active)
11,Cn1ncc2c(N3CCCCC3)nc(NCCCO)nc21,60.1% (active)
12,NC(c1csc(NC(=O)Nc2cccc(C(F)(F)F)c2)n1)C1CCCCC1 (stereo unspecified),48.3% (active)
13,COc1ccc(CN(C)Cc2nc3cc(OC)c(OC)cc3c(=O)[nH]2)c(OC)c1,-31.6% (inactive)
14,COc1ccc(NC(=O)N[C@H]2C=C[C@H](CC(=O)NCc3ccccn3)O[C@H]2CO)cc1,15.4% (inactive)
15,COc1ccc2c3c([nH]c2c1)[C@H](CO)N(S(=O)(=O)c1cn(C)cn1)CC31CCN(CC2CC2)CC1,15.9% (inactive)
16,CCOC(=O)c1oc2ccccc2c1NC(=O)c1cccs1,77.1% (active)
17,COc1ccc2c3c([nH]c2c1)[C@H](CO)N(Cc1nccs1)CC31CCN(Cc2ccncc2)CC1,3% (inactive)
18,CC(=O)Nc1cc(-c2ccccc2F)cn2c(-c3cccc(C(F)(F)F)c3)cnc12,2.99% (inactive)
19,CO[C@H]1CN(C)C(=O)c2ccc(NC(=O)C3CCCC3)cc2OC[C@H](C)N(C(=O)CC2CC2)C[C@@H]1C,8.95% (inactive)
20,CC(C)C#Cc1ccc2c(c1)O[C@@H](CN(C)CC1CCOCC1)[C@H](C)CN([C@H](C)CO)S2(=O)=O,-9.43% (inactive)
21,COc1ccc(CNC(=O)COC(=O)CCS(=O)(=O)c2ccc(C)cc2)cc1OC,45.1% (active)
22,Cc1ccc(OCCC(=O)OCC(=O)N2c3ccccc3NC(=O)C2(C)C)cc1,-29.1% (inactive)
